Bioassay records: PubChem, Broad Institute
In the library only some 4.8% were active in any assay of this set; here they are far more common.
SUMO Mot1 rescue: yeast Mot1-301 growth rescue at high temperature, primary screen, SUMOylation pathway inhibitor project, S. cerevisiae, ATP luminescence, 38.5C | growth rescue, % at 18.8 µM | S. cerevisiae Mot1-301 growth rescue; percent above DMSO median, 100 means doubled | 1% of 320,000 active;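 active = every valid replicate shows activation above 250% relative to neutral control wells; inactive = the rest, any valid replicate at or below 250%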;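 note: OY570 slx delta 5 strain wells were the positive control but not used for scaling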
ALR H2O2 inh: inhibitors of human ALR sulfhydryl oxidase, primary screen, biochemical, H2O2 detection, HRP-luminol luminescence, single point; 3.8% of 290,000 active; purified ALR, DTT oxidation; inhibition, % (concentration not given with the values); AID 485317, 2010; FAD-linked sulfhydryl oxidase ALR (Homo sapiens), P55789;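 active = mean replicate inhibition above about 79%, with every replicate also reaching it, limit read from the data; inconclusive = only one of the two criteria met; inactive = mean below limit and not every replicate reaching it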
Target sequence (P55789 whole entry, looked up): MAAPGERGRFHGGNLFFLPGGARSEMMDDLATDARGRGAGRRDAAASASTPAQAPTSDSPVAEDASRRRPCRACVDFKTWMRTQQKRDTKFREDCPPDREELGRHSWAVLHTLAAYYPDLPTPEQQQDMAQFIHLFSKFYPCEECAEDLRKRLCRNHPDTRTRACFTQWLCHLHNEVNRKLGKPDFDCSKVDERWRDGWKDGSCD
AI-2 QS modul: Vibrio harveyi AI-2 quorum sensing modulators, primary screen, JMH597 strain, luminescence/OD600 ratio; Vibrio harveyi JMH597 AI-2 luminescence/OD600 ratio, 9 h; active compounds read low; strain lacks LuxN and CqsS sensors; 0 = neutral-control median; activity change, % at 7.5 µM; 0.4% of 300,000 active; AID 2094, 2009; in the data active = activity change below about -75%, passing the limit was not always enough; inconclusive = no clear call, values can overlap the other calls;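 note: luminescence divided by OD600 gain over 9 h not by final OD600 alone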
HIF activator: HIF pathway transcriptional activators, primary screen, cell-based, U2OS HRE-luciferase, luminescence; U2OS HRE-luciferase reporter; normalized: DMSO 0%, desferrioxamine 100%; activation, % at 7.5 µM (by protocol); 0.32% of 300,000 active; AID 1910, 2009;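 active = mean activation of at least 10% of the iron chelator positive control signal, with at least half of replicates also reaching 10%; inconclusive = mean and replicate majority disagree about reaching 10%; inactive = mean and most replicates under 10%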
Numbers without * were called inactive; ? = inconclusive; · = no result given.

SMILES | SUMO Mot1 rescue | ALR H2O2 inh | AI-2 QS modul | HIF activator
O=C1NC(=S)N/C1=C/c1ccc2ccccc2c1 | -34 | -19 | 4 | 0
CC(=O)Nc1ccc(-c2csc(NNC(=O)c3ccccc3)n2)cc1 | -5 | 100* | 23 | 1
Cc1ccsc1C(=O)Nc1ccc(S(=O)(=O)N2CCOCC2)cc1 | 0 | -3 | · | ·
COc1ccc(CNC(=O)CN(Cc2ccc(C)cc2)C(=O)c2csnn2)cc1 | 25 | -3 | 2 | 0
Cn1cc(Cl)c(C(=O)N/N=C/c2ccc3c4c(cccc24)CC3)n1 | 2 | 0 | 17 | 3
CCC(c1nnnn1Cc1ccc2c(c1)OCO2)N1CCN(c2ccccc2)CC1 (stereo unspecified) | 34 | 90* | 23 | -1
COc1ccc(OC)c(NC(=O)CSc2nn3c(=O)c(C)nnc3s2)c1 | -11 | 86* | 30 | 0
C#CCOc1ccc(/C=C2/C(=O)NN(c3ccc(F)cc3)C2=O)cc1OC | 68 | 98* | 7 | -2
O=C(CCNC(=O)c1ccco1)Nc1ccc(Cl)cc1F | 34 | 2 | · | -2
COc1ccc(N2C(=O)CC(Nc3ccc(N4CCOCC4)cc3)C2=O)c(OC)c1 (stereo unspecified) | -6 | 98* | 28 | 1
C=CCn1c(N)c(C(=O)N2CCN(C)CC2)sc1=S | -10 | 99* | 11 | 0
CCNc1nnc(SCC(=O)N2c3ccccc3NC(=O)CC2C)s1 (stereo unspecified) | -6 | · | · | ·
Cc1ccc(-n2cnc3cc(NCc4cccs4)ccc32)cc1 | -25 | 21 | -17 | 1
O=C(Nc1ccccc1O)c1ccc(NC(=O)C2CC2)cc1 | -17 | 3 | 23 | 58*
O=C(NCC1CCCO1)c1cn(Cc2ccccc2)nc1-c1ccc(Cl)cc1 (stereo unspecified) | 1 | · | · | ·
COC(=O)c1ccc(NC(=O)C2CCN(C(=O)c3cc(OC)c(OC)c(OC)c3)CC2)cc1 | 336* | 0 | · | 0
C/C(=N\NC(=O)c1csc2ccccc12)c1ccc(O)cc1 | -14 | 100* | 26 | 1
CC(=O)N1CCC(C(=O)NCCOc2ccc(C)cc2)CC1 | -12 | -5 | 16 | 0
O=C(NC1CCCc2c1cnn2-c1ccc(F)cc1F)c1ccccn1 (stereo unspecified) | 9 | -2 | 13 | 0
COc1ccc(C(=O)NNC(=S)NC(=O)c2cccc([N+](=O)[O-])c2)cc1 | -35 | 98* | -85* | 0
CC1CCCCC1n1c(-c2cccnc2)n[nH]c1=S (stereo unspecified) | -23 | 87* | 9 | 0
CCCCOc1ccc(C(=O)OCC(=O)NC2CCCC2)cc1 | -1 | -4 | 20 | 0
CCCCOc1ccc(C(=O)NNC(=O)c2cnccn2)cc1OC | 47 | 1 | · | ·
CCCOc1ccc(NC(=O)CC2Nc3ccccc3NC2=O)cc1 (stereo unspecified) | 571* | -3 | 21 | 0
CCN(CC)CCn1c2c(c(SCC(=O)Nc3nccs3)nc1=O)CCCC2 | 4 | 98* | 16 | 0
SMILES | SUMO Mot1 rescue | ALR H2O2 inh | AI-2 QS modul | HIF activator
Cc1ccc(NC(=S)NNC(=O)c2cccc([N+](=O)[O-])c2)cc1Cl | 230 | 88* | 66 | 1
CCOc1ccc(-c2nc(CCl)cs2)cc1OC | 2 | 99* | 19 | 2
Nc1ccc2sc(N)nc2c1 | 11 | 91* | · | ·
CCOC(=O)c1c(NC(=O)c2nn(CC)cc2Br)sc2c1CCCCC2 | 858* | -3 | -3 | 0
CCn1nc(NS(=O)(=O)c2ccc(NC(C)=O)cc2)c2cc3cccc(C)c3nc21 | -5 | 19 | 15 | 51*
Cc1oc(-c2ccccc2F)nc1CS(=O)(=O)CC(=O)NCCCN1CC(C)CC(C)C1 (stereo unspecified) | 12 | -10 | 5 | 0
Cc1ccccc1-c1nnc(CN2CCN(C(=O)c3ccco3)CC2)o1 | -15 | 3 | · | -9
O=c1c(O)cccc2cc(O)c(O)c(O)c12 | -2 | 100* | 39 | 0
O=C(O)c1cccc(-n2cccc2C=C2C(=O)c3ccccc3C2=O)c1 | -5 | -2 | 23 | 0
COc1cc(C2C(C#N)=C(N)N(c3ccc(F)cc3)C3=C2S(=O)(=O)CC3)ccc1O (stereo unspecified) | 10 | 88* | 14 | 0
CNc1ncc(C(=O)C(C)(C)C)s1 | 8 | 0 | 20 | 0
COC(=O)Cc1nnc(SCC(=O)Nc2ccccc2)c2ccccc12 | 55 | 98* | 14 | 1
COc1ccc(/C=N/NC(=O)c2ccccc2O)cc1Cn1cc(Cl)cn1 | 4 | 80* | 23 | 0
COc1ccccc1NC(=O)c1ccc([N+](=O)[O-])o1 | -7 | -16 | -87* | 2
CCCC(C)NC(=O)Cc1ccc(Br)cc1 (stereo unspecified) | -6 | 95* | 9 | 0
COc1cc2c(cc1OC)C(C)N(C(=O)c1cc3c(C)cc(C)cc3[nH]1)CC2 (stereo unspecified) | -3 | -13 | 38 | 0
CC(=O)c1ccc(OCCCC(=O)N2CCN(S(=O)(=O)c3ccc(C(C)C)cc3)CC2)cc1 | · | · | 21 | 0
COc1ccc(N2C(=O)CC(Sc3nc(C)c4c(n3)CCCC4)C2=O)cc1 (stereo unspecified) | -11 | -5 | 8 | 2
Clc1ccccc1Cn1nnc(-c2ccccc2)n1 | 15 | -1 | -7 | 2
O=C(O)CCc1ccc(-c2cccs2)n1CCC(=O)O | -2 | -11 | 21 | -11
Cn1c2ccsc2c2ncn(Cc3ccccc3F)c(=O)c21 | -10 | -2 | · | ·
Cc1ccc(/C=N/NC(=O)c2c(-c3ccccc3)noc2C)c(O)c1 | 6 | 20 | 26 | 18*
CN(Cc1c(C(=O)N/N=C/c2ccc(O)cc2)nnn1-c1nonc1N)c1ccccc1 | 9 | 100* | -2 | -1
COc1cc(NC(=O)CSCc2ccccc2)c(C(=O)O)cc1OC | -14 | 76* | -3 | 1
